Mtb MbtI inh – MbtI salicylate synthase inhibitors, primary screen, biochemical, fluorescence intensity; inhibition, % (test concentration not listed); purified MbtI enzyme, fluorescence intensity read-out; P9WFX0; 100,000 tested, 0.89% active; AID 493033, 2011; in the data active = inhibition mostly above about 56%, no sharp cut-off; inactive = mostly below about 77%
AID504770 – growth inhibition of E. coli YBA685, primary screen, V. cholerae RctB inhibitors | z-score (test concentration not listed) | 130,000 tested, 0.27% active | E. coli YBA685 rctB-dependent plasmid, OD600 growth, 3 h; stronger effect = lower value; in the data active = z-score below about -2, passing the limit was not always enough
PV pol inh – poliovirus RdRp elongation inhibitors, primary screen, biochemical, fluorescence polarization, total intensity; poliovirus polymerase elongation; stronger effect = lower value; % elongation, % (compound at 16.7 µg/mL); 150,000 tested, 0.66% active; AID 588519, 2011; in the data active = % elongation below about 90%
Target sequence (P03300 1749-2209 limits assumed): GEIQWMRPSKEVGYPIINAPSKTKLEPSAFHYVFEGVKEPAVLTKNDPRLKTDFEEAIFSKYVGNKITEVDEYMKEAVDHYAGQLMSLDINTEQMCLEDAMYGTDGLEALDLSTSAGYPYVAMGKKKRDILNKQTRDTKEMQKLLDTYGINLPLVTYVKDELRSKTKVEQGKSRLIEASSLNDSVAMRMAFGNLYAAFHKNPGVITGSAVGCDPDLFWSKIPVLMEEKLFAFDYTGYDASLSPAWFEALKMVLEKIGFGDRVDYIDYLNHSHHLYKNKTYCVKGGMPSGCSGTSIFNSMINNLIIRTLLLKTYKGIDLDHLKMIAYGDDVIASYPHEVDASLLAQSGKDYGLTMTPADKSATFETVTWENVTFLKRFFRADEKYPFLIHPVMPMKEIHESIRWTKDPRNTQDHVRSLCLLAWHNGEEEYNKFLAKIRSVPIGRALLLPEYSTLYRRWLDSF
MenB inh – M. tuberculosis MenB inhibitors, primary screen, biochemical, absorbance | inhibition, % (concentration not given with the values) | 1,4-dihydroxy-2-naphthoyl-CoA synthase (Mycobacterium tuberculosis (strain ATCC 25618 / … | MenB enzyme assay, absorbance read-out | 100,000 tested, 0.43% active; in the data active = inhibition above about 21%, passing the limit was not always enough
* hit, by the source's call; i = inactive; . = no result given. A selection: hits, their analogues and other compounds. The true share with any hit is near 1.5%.

SMILES | Mtb MbtI inh | AID504770 | PV pol inh | MenB inh
O=C(CCC1CCCCC1)Nc1c[nH]c(=O)[nH]c1=O | -5.0 | -2.15* | 102.0 | 0.0
CCOC(=O)CNc1cccc(Cl)c1 | 4.0 | 0.3 | 100.0 | -51.1
COc1ccccc1N1C(=O)C=CC1=O | 98.2* | 1.25 | 98.0 | .
O=C(O)C(Oc1ccc2c3c(c(=O)oc2c1)CCCC3)c1ccccc1 (configuration not stated) | -162.6 | 1.05 | 98.0 | 7.5
Cc1ccc2nc(C(C)O)[nH]c2c1 (configuration not stated) | -5.1 | 0.75 | 97.0 | -1.6
CCCc1nc2sc3c(c2c(=O)n1N)CCCC3 | 4.8 | 0.3 | 100.0 | 32.8*
Oc1ccccc1-c1nc(/C=C/c2ccccc2Cl)no1 | . | . | 41.0* | .
CCC(c1n[nH]c(=S)o1)N(C)C (configuration not stated) | 84.4* | -0.3 | 89.0* | -51.1
COc1ccc(Cc2nn3c(Cn4cnc5ccccc54)nnc3s2)cc1 | 99.0* | -0.4 | 100.0 | -40.4
Cc1ccc(S(=O)(=O)N[C@@H](Cc2ccccc2)C(=O)CCl)cc1 | 64.3* | . | 102.0 | -13.9
CC(=O)c1cccc(NC(=O)c2oc3c(c2C)-c2nn(Cc4ccc(Cl)cc4)cc2CC3)c1 | . | . | 93.0 | .
NNC(=O)c1cccc(S(=O)(=O)Nc2ccccc2Cl)c1 | -7.0 | -0.95 | 102.0 | -13.2
C[C@H]1c2cccc(O)c2C(O)=C2C(=O)C3(O)C(O)=C(C(N)=O)C(=O)[C@@H](N(C)C)[C@@H]3[C@@H](O)[C@@H]21 (some centres not stated) | 3.3 | . | 101.0 | -12.0
Cc1ccc(/C=C2/C(=O)NC(=O)N(C3CCCCC3)C2=O)cc1 | 5.6 | -0.7 | 99.0 | 3.1
CSc1sc(C(=O)N(C)C)cc1S(=O)(=O)C(C)C | . | 0.4 | . | .
CC1=NN(c2ccccc2)C(=O)C1(C)N (configuration not stated) | -1.2 | 0.95 | 105.0 | -10.3
c1nc2c3sc4nc(N5CCOCC5)c5c(c4c3ncn2n1)CCC5 | 0.5 | 1.4 | 100.0 | 28.3*
CCc1cccc(NC(=O)/C=C/c2ccco2)c1 | 77.6* | -1.05 | 105.0 | 2.3
CC1CCCCC1NC(=O)COC(=O)c1ccc(Cl)c(S(N)(=O)=O)c1 (configuration not stated) | -3.3 | -3.05* | 105.0 | -0.5
CCOc1ccc(-n2nnc(C)c2C(=O)N2CCC(C(N)=O)CC2)cc1 | -29.6 | -1 | 99.0 | 13.5
Cc1ccc(NC(=O)C(Cc2c[nH]c3ccccc23)NC(=O)OCc2ccccc2)cc1C (configuration not stated) | . | -0.2 | 102.0 | -1.6
CC(C)N1CSC(=S)N(C(C)C)C1 | -7.8 | -4* | 64.0* | -5.3
c1ccc(CC(NCc2c[nH]c3ccccc23)c2ccccc2)cc1 (configuration not stated) | -10.8 | -3.1* | . | .
Cc1ccc2oc(=O)n(CC(=O)c3ccc(F)cc3)c2c1 | . | 0.25 | . | .
CCc1ccc(N=Cc2c(O)[nH]c3ccccc23)cc1 | 0.2 | 1.8 | 101.0 | -64.3
SMILES | Mtb MbtI inh | AID504770 | PV pol inh | MenB inh
CC(=O)Nc1ccc(N=NN2CCCCC2)cc1 | 23.4 | -2.5* | 104.0 | -29.0
CC1=C/C(=N\Nc2nncc3ccccc23)CC1 | 7.3 | -0.45 | 106.0 | -46.5
CCN1CCN(S(=O)(=O)/C=C/c2ccccc2)CC1 | . | -1.3 | . | .
CCc1ccc(C2=CC(c3cccc(Br)c3)C(C#N)C(=O)N2)cc1 (configuration not stated) | . | 0.2 | 101.0 | 1.6
CC(=O)Oc1ccc(-c2ccc(C(=O)O)cc2)cc1Cl | 84.8* | -0.5 | 100.0 | .
Cc1ccc(N2CC(NC(=O)N3CCN(c4ccc(F)cc4)CC3)CC2=O)cc1C (configuration not stated) | 0.9 | 0.1 | 98.0 | 4.5
Nc1nonc1C(=O)NN=c1c(=O)c2ccccc2c1=O | -26.4 | -0.8 | 47.0* | i
O=C(Nc1cccc2c1CCCC2)c1cc(C2CC2)[nH]n1 | -4.8 | 0.95 | 104.0 | -31.1
COc1ccc(-c2cc(-c3ccccc3)c(C#N)c(SCC3(O)CCCCC3S(C)=O)n2)cc1 (configuration not stated) | 98.4 | -0.4 | 103.0 | -20.4
N#C/C(=C(/O)CSc1n[nH]c(=O)[nH]c1=O)c1nc2ccccc2[nH]1 | 77.3* | -0.8 | 105.0 | 1.3
Cc1cc(C)c(C#N)c(SCC(=O)OC(C)C)n1 | -28.4 | -0.65 | 99.0 | -24.0
CC(=O)Oc1cn(C)c2ccccc12 | . | -0.1 | . | .
O=c1cc(CSc2ccc(Cl)cc2)[nH]c(=S)[nH]1 | 58.5* | -0.75 | 99.0 | -79.5
C[N+]1(C)CCOC12CCCCC2 | -4.1 | 0.7 | 99.0 | 45.4*
COC(=O)/C=C/S(=O)(=O)c1ccc2ccccc2c1 | 100.9* | -1.55 | 99.0 | -1.7
CC(=O)Nc1ccc(OCC(O)CN2CCCC2)cc1 (configuration not stated) | . | 0.45 | . | .
O=C(CCCn1sc2ccccc2c1=O)NCCC1=CCCCC1 | 94.0* | 0.25 | 102.0 | 3.6
O=C1CN(/N=C/c2ccc([N+](=O)[O-])o2)C(=O)N1 | 12.2 | -2.3* | 99.0 | -6.0
Cc1cccc2nc(-c3ccccn3)c(Nc3ccc(F)cc3)n12 | . | . | 120.0 | .
Cc1nnc(SCc2cccc(C(=O)c3ccccc3)c2)[nH]c1=O | 54.7* | -0.7 | 100.0 | -15.2
Cc1cc(SCC(=O)Nc2ccccc2)c2ccccc2n1 | . | -0.05 | 89.0* | -31.0
O=C(Sc1nnnn1-c1ccccc1)c1cccc(Cl)c1 | . | 0.2 | . | .
O=c1c2c([nH]c3ccccc13)CCCCC2 | 19.6 | -0.55 | 100.0 | 34.8*
C/C(=C\C(=O)c1cccnc1)Nc1ccccc1O | 26.6 | 0.25 | 102.0 | 59.8*
Cc1ccc(C)n1-c1ccc(C(=O)NCC(=O)O)cc1 | 7.9 | -0.6 | 69.0* | -12.5
SMILES | Mtb MbtI inh | AID504770 | PV pol inh | MenB inh
O=C(O)CCC(=O)Nc1ccc(O)c(C(=O)O)c1 | 105.7 | 0 | 87.0* | 6.3
O=C(CNc1ccccc1Cl)N/N=C1\CCCc2ccccc21 | 7.2 | -0.2 | 102.0 | 39.0*
CNC(=O)c1sc(NCc2ccco2)nc1C | 97.8* | 0.15 | 77.0* | -25.3
O/N=C1/CCCc2nn(-c3ccccc3)nc21 | . | 0.15 | 62.0* | 17.8
CCC(C)NS(=O)(=O)c1c[nH]c(C(=O)OC)c1 (configuration not stated) | -28.4 | -0.8 | 99.0 | -2.8
CN1C(=O)/C(=C/c2ccc(I)o2)C(=O)NC1=S | 82.9* | 1.05 | 95.0 | -115.9
C1CCN(SN2CCCCC2)CC1 | . | -0.4 | 78.0* | -66.6
CN(C(=O)COC(=O)c1cccnc1N1CCCC1)c1c(N)n(Cc2ccccc2)c(=O)[nH]c1=O | 8.6 | 1 | 111.0 | -26.8
COC(=O)C(NC(=O)c1cc(-c2ccccc2)nc2ccccc12)C(C)C (configuration not stated) | -7.6 | -0.35 | 106.0 | .
Clc1nc(Cl)nc(NCCC2=CCCCC2)n1 | 7.9 | 1.95 | 78.0* | 17.1
O=c1c(=NO)c(=O)c2ccccc12 | 15.7 | 2.25 | 32.0* | -16.4
O=C(O)C1CSC2c3ccccc3C(=O)N12 (configuration not stated) | -4.5 | 0.05 | 101.0 | 38.7*
c1ccc(CN2CCN(Cc3ccccc3)CC2)cc1 | . | 2.55 | . | .
Cc1cccc(C)c1OCc1nc2c3cnn(-c4ccccc4F)c3ncn2n1 | . | . | 75.0* | .
CC(C)n1c(SCC(=O)Nc2ccccc2)nc2ccccc2c1=O | -5.2 | 0.75 | 97.0 | -7.7

Compound activity from PubChem.
